# Results from PubChem BioAssay AID720650 (Broad Institute, 2013).
# Calls of active or inactive are those of the source. How the calls were made is not given here.
# Experiment: C difficile toxins, biochemical counterscreen, UDPG substrate absence, confirmatory dose response (AID 720650)
# Conditions: series mostly up to 19.5 µM; activity change, negative = inhibition: at the top concentration
Compound,AC50,"activity change, negative = inhibition"
CC1(C)CC(=O)C(C=Nc2ccc(O)cc2)=C(O)C1,5.68 µM (active),
COc1cc(/C=N/NC(=O)c2cccc([N+](=O)[O-])c2)ccc1O,,-3.22% (inactive)
CCC(=O)N1CC[C@@H]2[C@@H](CO)N(C)c3ccc(-c4ccccc4)cc3[C@@H]21,6.31 µM (active),
CCOc1cc(/C=N\n2nnnc2N)ccc1O,,-0.253% (inactive)
CCCCCCCN1C(N(C)C)=NC[C@@H]1Cc1ccccc1,,-10.6% (inactive)
Cc1csc(N=Nc2ccc(N(C)C)cc2)[n+]1[O-],> 39 µM (inactive),
Cc1cc(C(C)(C)C)cc(CN2CCN(S(=O)(=O)c3cccs3)CC2)c1O,,-5.83% (inactive)
COc1ccc(/C=C/c2nc3ccccc3n2C)cc1,> 39 µM (inactive),
CN1C(=O)c2cc(NC(=O)c3cccc(F)c3)ccc2OC[C@@H]2O[C@@H](CC(=O)NCC3CCCCC3)CC[C@H]21,inactive,
CCCC(=O)Nc1sc2c(c1C(=O)Nc1ccccn1)CCCC2,,2.48% (inactive)
CS(=O)(=O)N(CC(=O)Nc1ccc(S(=O)(=O)N2CCOCC2)cc1)c1ccccc1Br,,-6.84% (inactive)
O=C(NNc1ccc(-c2csnn2)cc1)c1cc(Cl)cc(Cl)c1,< 0.16 µM (active),
Nc1ncnc2[nH]c(=S)[nH]c12,> 39 µM (inactive),
CCc1ccc(Nc2n[n+](-c3ccccc3)c(-c3ccc(OC)c(Br)c3)s2)cc1,,-14.3% (inactive)
COC(=O)/C=C/C(=O)Nc1ccc(O)c(Cl)c1,13.6 µM (active),
COc1ccccc1-c1cn[nH]c1-c1ccc(O)cc1O,> 39 µM (inactive),
CNC(=O)C1CCN(S(=O)(=O)c2c(C)noc2/C=C/c2cccc(OC)c2)CC1,,-5.22% (inactive)
Nc1ccc(N=Nc2ccc(O)cc2)c(N)n1,7.86 µM (active),
COc1cc(/C=C/C(=O)OCC(=O)NCc2ccco2)ccc1O,,-18.6% (inactive)
Oc1ccc(/C=N/Nc2nc(N3CCCC3)nc(N3CCCC3)n2)cc1O,,-1.92% (inactive)

Compound,AC50,"activity change, negative = inhibition"
O=S(=O)(c1ccccc1)N1CCN=C1SCc1ccccc1,> 39 µM (inactive),
CCCCn1c(-c2ccccc2C)nc2cc3[nH]c(=O)c(C(C)C)nc3cc21,,-15.5% (inactive)
CCc1ccc2oc(-c3cc(N)ccc3Cl)nc2c1,,-14.5% (inactive)
CCOc1ccccc1-n1c(C)nc2cc(C(=O)O)ccc21,,7.93% (inactive)
Cc1onc(-c2c(F)cccc2Cl)c1C(=O)Nc1nnc(C(F)(F)F)s1,,-11.9% (inactive)
O=C(Nc1nnc(C(F)(F)F)s1)c1ccc(Br)s1,8.05 µM (active),
Cc1cc(N/N=C/c2ccncc2)nc2ccccc12,,-3.14% (inactive)
Cc1ccc(CN2C(=O)CN=C(c3ccccc3)c3ccccc32)cc1,,-8.71% (inactive)
Cn1cc(S(=O)(=O)CC(=O)N2CCCc3ccccc32)c2ccccc21,,-8.72% (inactive)
CCc1ccc(NC(=O)C2=CC(c3ccc(OC)cc3)=NS(=O)(=O)N2C)cc1,,-6.94% (inactive)
COc1cc(/C=N/NC(=O)Cn2nnc3ccccc32)ccc1O,,2.37% (inactive)
Cc1ccc(S(=O)(=O)Oc2ccccc2/C=C2/SC(=O)NC2=O)cc1,,8.66% (inactive)
COc1ccc(NC2CCCN(C(=O)CN3CCOC3=O)C2)cc1OC (centres undefined),,-10.4% (inactive)
NC(=O)NN=C1CC2CC1C1C=CCC21 (centres undefined),,-12.3% (inactive)
COc1ccccc1-n1c(SCC(=O)O)nc2c(sc(=S)n2-c2ccc(C)c(C)c2)c1=O,> 39 µM (inactive),
Nc1ccc(-c2nc3ccc(N)cc3o2)cc1,12.5 µM (active),
CC(C)Cc1cc(C(=O)N2CCCC(CO)(Cc3ccc(F)cc3)C2)no1 (centres undefined),,1.04% (inactive)
S=C(NCCc1ccccc1)Nc1ncccn1,,-8.54% (inactive)
COc1cc(-c2n[nH]c(=S)n2/N=C/c2cccn2C)cc(OC)c1OC,,-11.9% (inactive)
